# Reference: PubChem BioAssay (NCI)
# The panel holds about 83,000 compounds, 20% with a hit somewhere; the sample as a whole holds those more often.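 Cells were grown in 96-well plates and exposed to the test compound at a single concentration for 48 hours; results are reported as percent growth, with values below 10 considered active.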 A number with no mark means an inactive call. Activity calls are given as the source filed them.
# What was measured:
# Test in all cases: NCI-60 one-dose screen, 48 h (100 = growth as untreated, 0 = no growth, -100 = all killed)
# [1] = system: SR leukemia; conditions: 10 µM unless noted
# [2] = system: RPMI-8226 leukemia; conditions: 10 µM unless noted
# [3] = system: OVCAR-8 ovarian; conditions: 10 µM unless noted
# [4] = system: OVCAR-5 ovarian; conditions: 10 µM unless noted
# [5] = system: OVCAR-4 ovarian; conditions: 10 µM unless noted
# [6] = system: SK-OV-3 ovarian; conditions: 10 µM unless noted
# [7] = system: IGROV1 ovarian; conditions: 10 µM unless noted
# [8] = system: OVCAR-3 ovarian; conditions: 10 µM unless noted
# [9] = system: HS 578T breast; conditions: 10 µM
# [10] = system: NCI/ADR-RES ovarian; conditions: 10 µM unless noted
# [11] = system: T-47D breast; conditions: 10 µM unless noted
# [12] = system: BT-549 breast; conditions: 10 µM unless noted
# [13] = system: MDA-MB-435 melanoma; conditions: 10 µM unless noted
# [14] = system: SW-620 colon; conditions: 10 µM unless noted
# [15] = system: MCF7 breast; conditions: 10 µM unless noted
# [16] = system: HCT-116 colon; conditions: 10 µM unless noted
# [17] = system: HCC-2998 colon; conditions: 10 µM
# [18] = system: KM12 colon; conditions: 10 µM unless noted
Compound,growth [1],growth [2],growth [3],growth [4],growth [5],growth [6],growth [7],growth [8],growth [9],growth [10],growth [11],growth [12],growth [13],growth [14],growth [15],growth [16],growth [17],growth [18]
CCN(CC)Cc1cc(Nc2cc(C(F)(F)F)c(C#N)c3nc4ccccc4n23)ccc1O,12.8%,0.326% (active),9.84% (active),31%,14.2%,-10.8% (active),28.9%,10.9%,22.8%,6.79% (active),-1.95% (active),8.37% (active),16.9%,14.7%,8.72% (active),4.67% (active),20.2%,10.8%
O=S1(=O)OC(c2cc(Cl)c(O)c(Br)c2)(c2cc(Cl)c(O)c(Br)c2)c2ccccc21,92.4%,102%,89.8%,100%,101%,109%,95.6%,115%,94.1%,102%,114%,,124%,99.6%,104%,96.7%,103%,106%
Cc1c(N)ccc(-c2ccc(N)c(C)c2S(=O)(=O)O)c1S(=O)(=O)O,102%,107%,107%,101%,112%,111%,110%,124%,106%,102%,106%,,114%,109%,108%,101%,102%,116%
O=C1CCC(=O)CC1,97.4%,110%,101%,92.3%,113%,112%,96.3%,117%,103%,104%,102%,,102%,103%,101%,109%,99.9%,106%
CCCc1cc2cc(-n3nc(C)c4c3CC(C)(C)CC4=O)cc(NC3CCC(O)CC3)c2c(=O)[nH]1 (stereo not drawn),23.8%,15.2%,33%,50.5%,64.7%,6.8% (active),36.9%,23.2%,47.4%,45.5%,38.2%,29.2%,20.8%,24.9%,25.4%,,24.7%,4.71% (active)
Cc1cc(N2CCCC2)nc(N(CCCNc2ccnc3cc(Cl)ccc23)Cc2ccc3c(c2)OCO3)n1,-36% (active),-31.2% (active),-2.12% (active),-3.2% (active),13.5%,53.5%,-7.14% (active),-32.8% (active),-32.2% (active),1.74% (active),-18.4% (active),,-71.9% (active),-27% (active),-12.8% (active),-22.9% (active),-52.4% (active),19.1%
O=C1CSC(c2c(F)cccc2Cl)N1NC(=O)C(O)(c1ccccc1)c1ccccc1 (stereo not drawn),95.5%,94%,98.3%,103%,97.4%,101%,72%,100%,90.1%,95.4%,93.3%,104%,104%,99.9%,110%,94.8%,,108%
CC(=O)OC(C(=O)c1ccccc1)c1ccccc1 (stereo not drawn),106%,105%,98%,102%,97.8%,94.1%,105%,121%,125%,107%,95.5%,,108%,99.3%,95.8%,95.8%,112%,101%
N#Cc1c(-c2ccc(C(F)(F)F)cc2)cc(NCC2CCS(=O)(=O)CC2)n2c1nc1ccccc12,79.9%,80.9%,93.3%,103%,85.4%,83.3%,85.6%,97.9%,81.3%,103%,64.3%,64.9%,92.8%,93.3%,85.6%,,91.9%,98.4%
O=S1(=O)OC(c2ccc(O)c(Cl)c2)(c2ccc(O)c(Cl)c2)c2ccccc21,112%,104%,87.5%,96.5%,99.8%,101%,91.2%,116%,97%,105%,97.2%,,113%,100%,104%,99.8%,103%,103%
CC(C)[C@@H]1CC[C@@H]2[C@@H]1[C@H](OC(=O)/C=C/c1ccccc1)[C@]1(C(C)C)C[C@@H](OC(=O)CO)[C@@]2(C)O1,41.8%,53.7%,16.5%,109%,79.4%,91.3%,102%,83.6%,-15.4% (active),13.9%,52.2%,20.5%,101%,99.4%,71.7%,65.2%,79.9%,82.6%
COc1ccc(OC)c(NC2=C(SCCc3ccccc3)C(=O)c3ccccc3C2=O)c1,70.7%,74%,94.5%,99.3%,58.4%,88.5%,75.7%,83.4%,70.8%,76.5%,70.6%,,94.7%,94%,69.7%,72.3%,102%,76.7%
O=C(c1ccccc1)C(c1ccccc1)N1CCOCC1 (stereo not drawn),95.6%,101%,105%,105%,108%,105%,104%,101%,97%,98.6%,98.8%,110%,109%,103%,98.3%,102%,102%,99.1%
N#CC(C#N)=NO,97.1%,101%,103%,104%,113%,89.1%,101%,111%,99.6%,100%,102%,103%,,100%,96.1%,92.5%,96.3%,103%
O=C(Cn1ccc2ccccc21)Nc1ccc(-c2nc3ccccc3s2)cc1,95.5%,100%,105%,104%,103%,102%,73.8%,102%,97.7%,100%,90.6%,105%,104%,106%,38.2%,102%,103%,106%
CCN(CC)c1cc2oc3cc(N)cc(=N)c-3nc2cc1C,30.4%,43.4%,2.1% (active),32.3%,-6.55% (active),103%,50.9%,24.7%,37.4%,1.37% (active),39%,,-64.8% (active),24.1%,1.63% (active),-12.2% (active),100%,
O=C1CC(c2ccc3c(c2)OCO3)c2ncn(-c3ccc(Cl)cc3)c2N1 (stereo not drawn),24.4%,38.7%,29.7%,71.2%,59.3%,37.4%,60.5%,7.91% (active),47.5%,14%,41.3%,57.5%,-42.8% (active),24.3%,45.5%,11.4%,68.1%,32.7%
